Measured values published in PMC9911399, “Two distinct binding modes provide the RNA-binding protein RbFox with extraordinary sequence specificity”.
Substitutions are numbered along the chain they refer to; changes in the protein carry UniProt numbers. Whole data set: some 16,000 sequences, median “ka relative to ugcaugu” near 0.0091, cut for the highest 2% near 0.032. The sample as a whole holds a higher share of the highest values than the screen did.

B1: UCUCAAG (DNA:RNA)
RNA: GGGAGACCGGAAUUCAGAUUGUCCUCUCAAGUUAAAUCCCGUCGUAGCCACCA
DNA 1: CAATCTGAATTCCGGTCTCCC
DNA 2: TGGTGGCTACGACGGGATT
B2: UCUUGAA (DNA:RNA)
RNA: B1 RNA with C28U, A29G, G31A
DNA 1: CAATCTGAATTCCGGTCTCCC
DNA 2: TGGTGGCTACGACGGGATT
B3: CUGUACU (DNA:RNA)
RNA: B1 RNA with U25C, C26U, U27G, C28U, A30C, G31U
DNA 1: CAATCTGAATTCCGGTCTCCC
DNA 2: TGGTGGCTACGACGGGATT
B4: UAUUACG (DNA:RNA)
RNA: B1 RNA with C26A, C28U, A30C
DNA 1: CAATCTGAATTCCGGTCTCCC
DNA 2: TGGTGGCTACGACGGGATT
B5: ACCUGUG (DNA:RNA)
RNA: B1 RNA with U25A, U27C, C28U, A29G, A30U
DNA 1: CAATCTGAATTCCGGTCTCCC
DNA 2: TGGTGGCTACGACGGGATT
B6: GAUAUAG (DNA:RNA)
RNA: B1 RNA with U25G, C26A, C28A, A29U
DNA 1: CAATCTGAATTCCGGTCTCCC
DNA 2: TGGTGGCTACGACGGGATT
B7: CUUAACU (DNA:RNA)
RNA: B1 RNA with U25C, C26U, C28A, A30C, G31U
DNA 1: CAATCTGAATTCCGGTCTCCC
DNA 2: TGGTGGCTACGACGGGATT
B8: AAGGGCU (DNA:RNA)
RNA: GGGAGACCGGAAUUCAGAUUGUCCAAGGGCUUUAAAUCCCGUCGUAGCCACCA
DNA 1: CAATCTGAATTCCGGTCTCCC
DNA 2: TGGTGGCTACGACGGGATT
B9: UUAAAUG (DNA:RNA)
RNA: B1 RNA with C26U, U27A, C28A, A30U
DNA 1: CAATCTGAATTCCGGTCTCCC
DNA 2: TGGTGGCTACGACGGGATT
B10: UUGAAUC (DNA:RNA)
RNA: B1 RNA with C26U, U27G, C28A, A30U, G31C
DNA 1: CAATCTGAATTCCGGTCTCCC
DNA 2: TGGTGGCTACGACGGGATT
B11: UUGAAUG (DNA:RNA)
RNA: B1 RNA with C26U, U27G, C28A, A30U
DNA 1: CAATCTGAATTCCGGTCTCCC
DNA 2: TGGTGGCTACGACGGGATT

target: T1, RBFOX1 RRM (Homo sapiens, UniProt Q9NWB1 109-208); assay: EMSA; HiTS-Eq, 1 nM pool, 10 min; buffer printed only for the single-RNA assays: 10 mM Tris pH 7.5, 150 mM NaCl, 3.4 mM EDTA, 0.001% NP-40, 30 C; settings: tags: His6 N-terminal (pET28a); label: 5' 32P
T1 sequence: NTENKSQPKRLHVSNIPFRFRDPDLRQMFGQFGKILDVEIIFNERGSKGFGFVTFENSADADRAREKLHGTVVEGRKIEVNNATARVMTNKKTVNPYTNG
Outline: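 Purified wild-type or mutant RbFox RRM at increasing concentrations was equilibrated with 1 nM of 5′-radiolabelled RNA carrying 7 randomized nucleotides for 10 min in 50 µL. Unbound RNA was separated by 8% native PAGE and sequenced. Relative association constants came from read-count changes of each RNA species compared with the control reaction, normalised to the cognate motif.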

Binder | binding signal
B1 | 0.00583 KA relative to UGCAUGU
B2 | 0.0145 KA relative to UGCAUGU
B3 | 0.00801 KA relative to UGCAUGU
B4 | 0.0123 KA relative to UGCAUGU
B5 | 0.00788 KA relative to UGCAUGU
B6 | 0.0101 KA relative to UGCAUGU
B7 | 0.0019 KA relative to UGCAUGU
B8 | 0.0102 KA relative to UGCAUGU
B9 | 0.0123 KA relative to UGCAUGU
B10 | 0.0179 KA relative to UGCAUGU
B11 | 0.037 KA relative to UGCAUGU
